Reference: PubChem BioAssay (Tox21)
Several values for one entry are separate records, joined by “and”; a condition that tells them apart may be missing. Equal entries are not always repeated. Inconclusive results are not listed. Entries that show only a call come without a potency. Activity calls are given as the source filed them. Calls follow the shape of the dose curve; as a rule, active = well fitted cell-killing curve with a large enough effect in the repeat runs; inconclusive = weak or mixed curves, or effect the other way; inactive = no such curve, though single readings can be large or run the other way.

assay: qHTS assay to identify small molecule antagonists of the progesterone receptor (PR) signaling pathway - cell viability counter screen (AID 1346798); conditions: PR-UAS-bla HEK293T viability, CellTiter-Glo luminescence, 16 h; series mostly up to 92.4 µM; also: nearly all actives have a fitted effect of over 50% in size
Excerpt: National Center for Advancing Translational Sciences [NCATS]
NIH Chemical Genomics Center [NCGC]
U.S. Environmental Protection Agency [EPA]
National Institutes of Environmental Health Sciences [NIEHS]
National Toxicology Program [NTP]
U.S. Food and Drug Administration [FDA]
Progesterone receptor (PR), a nuclear hormone receptor, plays an important role in development, metabolic homeostasis and reproduction. It is activated by the steroid hormone progesterone. Endocrine disrupting chemicals (EDCs) and their interactions with steroid hormone receptors like PR causes disruption of normal endocrine function. To identify the compounds that inhibit PR signaling, a PR-UAS-bla GripTite cell line i.e. PR-UAS-bla HEK293T (Invitrogen, Carlsbad, CA, USA) containing a beta-lactamase reporter gene under the control of an UAS response element was used to screen Tox21 10K compound library. The cytotoxicity of the Tox21 compound library against the PR-bla cell line was tested in parallel by measuring the cell viability using CellTiter-Glo assay in the same wells.
Tox21 Assay Protocol Summary:
PR-UAS-bla HEK293T cells were dispensed at 3,000 cells/4 uL of assay medium containing 2% charcoal stripped FBS per well into black wall/clear-bottom 1536-well plates using a Multidrop Combi (ThermoFisher Scientific, Waltham, MA) dispenser. After the assay plates were incubated at a 37C and 5% CO2 for 4 hr, 23 nL of compounds dissolved in DMSO, positive controls or DMSO only was transferred to the assay plate by a Pintool station (Kalypsys, San Diego, CA), followed by addition of 1 uL of R5020 in assay medium using a Flying Reagent Dispenser (FRD, Aurora Discovery, San Diego, CA). The plates were incubated at 37C and 5% CO2 for 16 hr. Then 1 uL of LiveBLAzer B/G FRET substrate was added using a Flying Reagent Dispenser, the plates were incubated at room temperature for 2 hours, and fluorescence intensity was measured by an Envision plate reader (PerkinElmer, Shelton, CT). For cell viability readout that measures cytotoxicity, 4 uL/well of CellTiter-Glo reagent was added into the assay plates using a FRD. After 30 min incubation at room temperature, the luminescence intensity in the plates was measured using a ViewLux (PerkinElmer) plate reader.
Potency is read from the fitted curve at half-maximal effect.

Q: Which Potency does the source give for `NS(=O)(=O)c1cc2c(cc1Cl)NCNS2(=O)=O` here?
A: inactive

Q: With `CN(C)CCOC(c1ccccc1)c1ccccc1` as the compound, how does the Potency read?
A: inactive

Q: Which Potency does the source give for `C=CCc1ccc(O)c(OC)c1` here?
A: inactive

Q: Which Potency does the source give for `CCCCCCCCCCCC[N+](C)(C)Cc1ccccc1` here?
A: 29.7 µM (active) and 33.5 µM (active)

Q: For `CC(O)(P(=O)(O)O)P(=O)(O)O`, which Potency is on record?
A: inactive

Q: For `CCOc1ccc(NC(C)=O)cc1`, which Potency is on record?
A: inactive

Q: For `O=C1O[C@H]([C@@H](O)CO)C(O)=C1O`, which Potency is on record?
A: inactive

Q: With `COc1ccc(OC(F)(F)F)cc1CN[C@H]1CCCN[C@H]1c1ccccc1` as the compound, how does the Potency read?
A: 30.6 µM (active)

Q: For `COc1ccc(C(Cl)=C(c2ccc(OC)cc2)c2ccc(OC)cc2)cc1`, which Potency is on record?
A: inactive

Q: Which Potency does the source give for `Cc1cn([C@H]2C=C[C@@H](CO)O2)c(=O)[nH]c1=O` here?
A: inactive

Q: For `O=C(Nc1ncc([N+](=O)[O-])s1)c1cccs1`, which Potency is on record?
A: inactive

Q: With `O=C1c2c(O)cccc2Cc2cccc(O)c21` as the compound, how does the Potency read?
A: inactive

Q: Which Potency does the source give for `NS(=O)(=O)O` here?
A: inactive

Q: For `CN(C)C(=O)Nc1ccc(Cl)c(Cl)c1`, which Potency is on record?
A: inactive

Q: Which Potency does the source give for `CCCCCCCC(=O)OCC(COC(=O)CCCCCCC)OC(=O)CCCCCCC` here?
A: inactive

Q: With `CCCCOC(=O)c1ccc(O)cc1` as the compound, how does the Potency read?
A: inactive

Q: With `CN1[C@@H]2CC(OC(=O)[C@H](CO)c3ccccc3)C[C@H]1[C@@H]1O[C@@H]12` (stereo not given in full) as the compound, how does the Potency read?
A: inactive

Q: Which Potency does the source give for `OC[C@H]1O[C@H](O[C@]2(CCl)O[C@H](CCl)[C@@H](O)[C@@H]2O)[C@H](O)[C@@H](O)[C@H]1Cl` here?
A: inactive

Q: Which Potency does the source give for `NC(CO)(CO)CO` here?
A: inactive

Q: With `O=S1(=O)OC(c2ccc(O)cc2)(c2ccc(O)cc2)c2ccccc21` as the compound, how does the Potency read?
A: inactive

Q: Which Potency does the source give for `O=C1NS(=O)(=O)c2ccccc21` here?
A: inactive

Q: With `CCN(Cc1c(F)cccc1Cl)c1c([N+](=O)[O-])cc(C(F)(F)F)cc1[N+](=O)[O-]` as the compound, how does the Potency read?
A: 21.7 µM (active)

Q: For `Cc1c(C(=O)O)c(O)cc2c1C(=O)c1c(O)c([C@@H]3O[C@H](CO)[C@@H](O)[C@H](O)[C@H]3O)c(O)c(O)c1C2=O`, which Potency is on record?
A: inactive

Q: For `CC(C)NCC(O)c1ccc(O)c(O)c1` (stereo not given), which Potency is on record?
A: inactive

Q: Which Potency does the source give for `O=c1[nH]cnc2c1ncn2[C@H]1CC[C@@H](CO)O1` here?
A: inactive

Q: For `CCCCC(CC)C(=O)O` (stereo not given), which Potency is on record?
A: inactive

Q: Which Potency does the source give for `CNNCc1ccc(C(=O)NC(C)C)cc1` here?
A: inactive

Q: With `NC1CCCCC1` as the compound, how does the Potency read?
A: inactive

Q: With `Cc1cccc(C)c1` as the compound, how does the Potency read?
A: inactive

Q: Which Potency does the source give for `CN(C)C(=S)SC(=S)N(C)C` here?
A: 994 nM (active) and 969 nM (active) and 750 nM (active)

Q: Which activity change, negative = cytotoxicity does the source give for `Nc1ccc2c(c1)CN1C(=O)c3ccccc3C1=N2` here?
A: -15.2% [at 18.9 µM] (inactive)

Q: With `CN(N=O)C(=O)N[C@@H]1[C@@H](O)[C@H](O)[C@@H](CO)O[C@@H]1O` as the compound, how does the Potency read?
A: inactive

Q: With `NC(=O)c1cccnc1` as the compound, how does the Potency read?
A: inactive

Q: With `CC(=O)Nc1c(I)c(NC(C)=O)c(I)c(C(=O)O)c1I` as the compound, how does the Potency read?
A: inactive

Q: With `O=CC(=O)c1ccccc1` as the compound, how does the Potency read?
A: inactive

Q: Which Potency does the source give for `Cc1cc(=O)oc2cc(O)ccc12` here?
A: inactive

Q: For `COc1cccc(O)c1O`, which Potency is on record?
A: inactive

Q: With `C1CCC(C(CC2CCCCN2)C2CCCCC2)CC1` (stereo not given) as the compound, how does the Potency read?
A: 26.6 µM (active)

Q: Which Potency does the source give for `CC1(C)S[C@@H]2[C@H](NC(=O)[C@H](N)c3ccccc3)C(=O)N2[C@H]1C(=O)O` here?
A: inactive

Q: For `C/C=C/C=C/C(=O)O`, which Potency is on record?
A: inactive
